Assay results: PubChem BioAssay AID1159580 (chemical genetic matrix, 2015)
Where “and” joins values, the source holds several entries; their conditions need not be identical. Equal values may be shown once. The campaign covered roughly 5,500 compounds. About 2,000 (36%) were called active. Inconclusive results (about 18%) are left out. Cut-off read from the data, not from the text of the source: active = normalized growth mostly below about 0.91 (no sharp cut-off); inconclusive = no clear call, values can overlap the other calls; inactive = mostly above about 0.92. The list shows a part of the results.

Assay: chemical genetic growth profiling, strain panel (AID 1159580);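 note: tested at 20 µM; growth read once vehicle control cultures reached saturation at 30 °C; 1 = growth at the plate median or of vehicle wells; lower values mean less growth of the strain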
Details: S. cerevisiae deletion strains, growth OD

Measured: normalized growth

C[N+](C)(C)CC(=O)[O-]
inactive: locus YAL013W, strain DEP1, active compounds read low 0.992 | locus YAL021C, strain ccr4, active compounds read low 0.993 | locus YAL026C, strain drs2, active compounds read low 0.983 | locus YAL030W, strain snc1, active compounds read low 1 | locus YBL061C, strain skt5, active compounds read low 0.978 | locus YBR009C, strain hhf1, active compounds read low 1 | locus YBR021W, strain FUR4, active compounds read low 1.16 | locus YBR023C, strain chs3, active compounds read low 0.998 | locus YBR171W, strain sec66, active compounds read low 0.981 | locus YBR229C, strain ROT2, active compounds read low 0.993 | locus YBR231C, strain swc5, active compounds read low 0.969 | locus YBR279W, strain paf1, active compounds read low 0.997 | locus YCL011C, strain gbp2, active compounds read low 0.982 | locus YCL016C, strain dcc1, active compounds read low 1 | locus YCL029C, strain bik1, active compounds read low 0.982 | locus YCL061C, strain MRC1, active compounds read low 0.972 | locus YCL069W, strain vba3, active compounds read low 0.997 | locus YCR088W, strain abp1, active compounds read low 0.996 | locus YDL005C, strain med2, active compounds read low 0.959 | locus YDL035C, strain GPR1, active compounds read low 0.994 | locus YDL040C, strain nat1, active compounds read low 0.988 | locus YDL074C, strain BRE1, active compounds read low 0.949 | locus YDL101C, strain DUN1, active compounds read low 0.998 | locus YDL134C, strain PPH21, active compounds read low 1.01 | locus YDL185W, strain tfp1, active compounds read low 0.95 | locus YDL192W, strain arf1, active compounds read low 0.985 | locus YDR001C, strain nth1, active compounds read low 0.957 | locus YDR069C, strain doa4, active compounds read low 0.955 | locus YDR101C, strain arx1, active compounds read low 0.969 | locus YDR137W, strain rgp1, active compounds read low 1.02 | locus YDR150W, strain NUM1, active compounds read low 0.981 | locus YDR159W, strain sac3, active compounds read low 0.978 | locus YDR162C, strain NBP2, active compounds read low 0.996 | locus YDR195W, strain ref2 0.974 | locus YDR297W, strain sur2, active compounds read low 0.994 | locus YDR318W, strain mcm21, active compounds read low 0.992 | locus YDR334W, strain swr1, active compounds read low 0.939 | locus YDR335W, strain msn5, active compounds read low 0.964 | locus YDR388W, active compounds read low 0.997 | locus YDR392W, strain spt3, active compounds read low 1 | locus YDR502C, strain sam2, active compounds read low 0.986 | locus YEL003W, strain gim4, active compounds read low 0.99 | locus YEL037C, strain rad23, active compounds read low 0.989 | locus YEL061C, strain CIN8 (second series), active compounds read low 0.992 | locus YEL061C, strain CIN8, active compounds read low 0.996 | locus YER015W, strain faa2, active compounds read low 0.993 | locus YER016W, strain bim1, active compounds read low 1.02 | locus YER110C, active compounds read low 0.985 | locus YER111C, strain swi4, active compounds read low 0.992 | locus YER155C, strain BEM2 (second series), active compounds read low 0.987 | locus YER155C, strain BEM2, active compounds read low 0.996 | locus YER167W, strain BCK2, active compounds read low 0.993 | locus YFR010W, strain ubp6, active compounds read low 0.958 | locus YGL078C, strain dbp3, active compounds read low 0.998 | locus YGL086W, strain mad1, active compounds read low 1.01 | locus YGL167C, strain pmr1, active compounds read low 0.978 | locus YGL173C, strain kem1, active compounds read low 1 | locus YGL227W, strain vid30, active compounds read low 0.968 | locus YGL240W, strain doc1, active compounds read low 0.981 | locus YGL248W, strain PDE1, active compounds read low 0.989 | locus YGL253W, strain hxk2, active compounds read low 0.962 | locus YGR078C, strain PAC10, active compounds read low 0.955 | locus YGR135W, strain pre9, active compounds read low 0.984 | locus YGR229C, strain SMI1, active compounds read low 0.979 | locus YGR252W, strain gcn5, active compounds read low 1.19 | locus YHR013C, strain ard1, active compounds read low 0.992 | locus YHR027C, strain rpn1, active compounds read low 0.983 | locus YHR030C, strain SLT2, active compounds read low 0.993 and 0.982 | locus YHR079C, strain IRE1 (second series), active compounds read low 0.982 | locus YHR079C, strain IRE1, active compounds read low 0.989 | locus YHR094C, strain hxt1, active compounds read low 0.973 | locus YHR129C, strain ARP1, active compounds read low 0.994 | locus YHR142W, strain chs7, active compounds read low 0.963 | locus YHR200W, strain rpn10, active compounds read low 0.978 | locus YIL066C, strain RNR3, active compounds read low 0.983 | locus YIL073C, strain SPO22, active compounds read low 0.94 | locus YIL125W, strain kgd1, active compounds read low 0.988 | locus YIR030C, strain dcg1, active compounds read low 0.994 | locus YJL092W, strain hpr5, active compounds read low 0.989 | locus YJL095W, strain BCK1 (second series), active compounds read low 0.979 | locus YJL095W, strain BCK1, active compounds read low 0.987 and 0.995 | locus YJL115W, strain asf1, active compounds read low 0.966 | locus YJL129C, strain trk1, active compounds read low 0.958 | locus YJL134W, strain LCB3, active compounds read low 1 | locus YJL154C, strain vps35, active compounds read low 0.963 | locus YJL164C, strain tpk1, active compounds read low 1.01 | locus YJL166W, strain qcr8, active compounds read low 0.978 | locus YJL168C, strain set2, active compounds read low 0.992 | locus YJL187C, strain SWE1 (second series), active compounds read low 0.988 | locus YJL187C, strain SWE1, active compounds read low 0.964 | locus YJR043C, strain POL32, active compounds read low 0.998 | locus YJR066W, strain TOR1, active compounds read low 0.948
